Inconclusive results are not listed. Entries that show only a call come without a potency. A number with no mark means an inactive call. Active and inactive are the calls of the source. Unless noted, calls come from the whole dose curve.
These compounds were tested against Beta-2 adrenergic receptor (Homo sapiens) (UniProt P07550) (assay: Adrenergic beta2 receptor (ADRB2) small molecule agonists, cell-based qHTS assay (AID 1963593;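 note: CHO cells stably overexpressing human ADRB2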)). Conditions: CHO-ADRB2 cells, cAMP HTRF, 30 min; series mostly up to 42.5 µM.
Outline: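 CHO cells stably over-expressing ADRB2 were plated overnight at 37C, then dosed with compounds plus a stimulation mix containing 100uM IBMX and 25uM Ro-20-1724 for 0.5hr at room temperature. cAMP was measured by HTRF competition, 1hr.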

Sequence of Beta-2 adrenergic receptor (Homo sapiens) (P07550 whole entry, looked up): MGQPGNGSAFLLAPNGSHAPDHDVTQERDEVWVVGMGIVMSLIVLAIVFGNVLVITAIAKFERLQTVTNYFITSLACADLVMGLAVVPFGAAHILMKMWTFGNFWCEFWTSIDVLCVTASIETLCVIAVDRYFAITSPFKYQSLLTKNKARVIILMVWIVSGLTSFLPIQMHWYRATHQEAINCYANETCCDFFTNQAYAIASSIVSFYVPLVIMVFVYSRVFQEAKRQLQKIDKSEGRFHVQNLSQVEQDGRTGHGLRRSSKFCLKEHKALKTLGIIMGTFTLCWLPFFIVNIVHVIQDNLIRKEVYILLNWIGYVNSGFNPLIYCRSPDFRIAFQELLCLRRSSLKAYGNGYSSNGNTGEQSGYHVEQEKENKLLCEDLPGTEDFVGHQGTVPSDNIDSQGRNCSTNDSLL

Compound | Potency
CCCN(CCC)C(=O)C(CCC(=O)O)NC(=O)c1ccccc1 (configuration not stated) | inactive
CCN(CC)CCNC(=O)c1cc(S(C)(=O)=O)ccc1OC | inactive
CCn1cc(C(=O)O)c(=O)c2cc(F)c(N3CCNCC3)cc21 | inactive
O=C(Oc1ccccc1C(=O)O)c1ccccc1O | inactive
CCCc1nn(C)c2c(=O)[nH]c(-c3cc(S(=O)(=O)N4CCN(C)CC4)ccc3OCC)nc12 | inactive
Cc1ccc(S(=O)(=O)NC(=O)NN2CC3CCCC3C2)cc1 (configuration not stated) | inactive

Each compound was assayed against D(2) dopamine receptor (Homo sapiens) (UniProt P14416) (assay: Dopamine D2 receptor (DRD2) small molecule agonists, cell-based qHTS assay (AID 1963594; note: nearly all actives have a fitted effect of over 35% in size)). Conditions: HEK293-DRD2 cAMP HTRF, agonist mode, 30 min; series mostly up to 92.4 µM.
Outline: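 cAMP accumulation in DRD2-HEK293 cells measured by HTRF after 1 h detection; compounds added 10 min before NKH477 (200nM […]) forskolin-analogue stimulation, 30 min at room temperature, with Ro20-1724 present at 0.1 mM final.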

Sequence of D(2) dopamine receptor (Homo sapiens) (P14416 whole entry, looked up): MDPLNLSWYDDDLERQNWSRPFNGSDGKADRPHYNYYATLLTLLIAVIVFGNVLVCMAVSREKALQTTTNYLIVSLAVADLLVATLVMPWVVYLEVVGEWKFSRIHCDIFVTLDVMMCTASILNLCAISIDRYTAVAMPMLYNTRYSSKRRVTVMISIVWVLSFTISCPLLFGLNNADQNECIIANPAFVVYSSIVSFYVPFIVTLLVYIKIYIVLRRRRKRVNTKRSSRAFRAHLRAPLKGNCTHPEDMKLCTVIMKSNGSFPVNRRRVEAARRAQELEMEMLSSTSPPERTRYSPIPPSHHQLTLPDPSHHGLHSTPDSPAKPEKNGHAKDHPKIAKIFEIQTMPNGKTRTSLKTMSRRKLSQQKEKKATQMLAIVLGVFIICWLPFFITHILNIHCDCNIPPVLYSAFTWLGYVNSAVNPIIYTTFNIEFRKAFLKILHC

Compound | Potency | activation
O=c1[nH]c(=O)n([C@H]2C[C@H](O)[C@@H](CO)O2)cc1I | inactive | –
CC[N+](CC)(CC)CCOc1cccc(OCC[N+](CC)(CC)CC)c1OCC[N+](CC)(CC)CC | inactive | –
C[N+]1(C)[C@@H]2CC(OC(=O)[C@H](CO)c3ccccc3)C[C@H]1[C@@H]1O[C@@H]12 (some centres not stated) | inactive | –
C[C@H]1C[C@H]2[C@@H]3CCC4=CC(=O)C=C[C@]4(C)[C@@]3(F)[C@@H](O)C[C@]2(C)[C@@]1(O)C(=O)COP(=O)(O)O | inactive | –
CCOC(=O)OC(C)OC1=C(C(=O)Nc2ccccn2)N(C)S(=O)(=O)c2ccccc21 (configuration not stated) | inactive | –
C[N+](C)(C)CC(O)CC(=O)[O-] (configuration not stated) | inactive | –
CC1=NS(=O)(=O)c2cc(Cl)ccc2N1 | inactive | –
CC[C@H]1OC(=O)[C@H](C)[C@@H](O[C@H]2C[C@@](C)(OC)[C@@H](O)[C@H](C)O2)[C@H](C)[C@@H](O[C@@H]2O[C@H](C)C[C@H](N(C)C)[C@H]2O)[C@](C)(OC)C[C@@H](C)C(=O)[C@H](C)[C@@H](O)[C@]1(C)O | inactive | –
CC[C@H]1OC(=O)[C@H](C)[C@@H](O[C@H]2C[C@@](C)(OC)[C@@H](O)[C@H](C)O2)[C@H](C)[C@@H](O[C@@H]2O[C@H](C)C[C@H](N(C)C)[C@H]2O)[C@](C)(O)C[C@@H](C)C(=O)[C@H](C)[C@@H](O)[C@]1(C)O | inactive | –
NCCCNCCSP(=O)(O)O | – | -13.4% [at 8.39 µM]
NS(=O)(=O)c1cc2c(cc1Cl)NC(C(Cl)Cl)NS2(=O)=O (configuration not stated) | inactive | –
CCOC(=O)[C@H](CCc1ccccc1)N[C@@H](C)C(=O)N1CCC[C@H]1C(=O)O | inactive | –
COc1cc(C(=O)NC2CCCNC2)cc(OC)c1OC (configuration not stated) | inactive | –
CCN[C@@H]1C[C@H](N)[C@@H](OC2OC(CN)=CCC2N)[C@H](O)[C@H]1O[C@H]1OC[C@](C)(O)[C@H](NC)[C@H]1O (some centres not stated) | – | -8.99% [at 0.349 µM]
O=C(O)CCNC(=O)c1ccccc1 | inactive | –
CN1CCN(C(c2ccccc2)c2ccccc2)CC1 | inactive | –
CNS(=O)(=O)Cc1ccc2[nH]cc(CCN(C)C)c2c1 | inactive | –
CCN(CC)CCNC(=O)c1cc(S(C)(=O)=O)ccc1OC | inactive | –
CCOC(=O)[C@H](CCc1ccccc1)N[C@@H](C)C(=O)N1[C@H](C(=O)O)C[C@@H]2CCC[C@@H]21 | inactive | –
Nc1ccc(S(=O)(=O)NC(=O)c2ccccc2)cc1 | inactive | –
CN1CCN(c2c(F)cc3c(=O)c(C(=O)O)cn(CCF)c3c2F)CC1 | inactive | –
CCn1cc(C(=O)O)c(=O)c2cnc(N3CCCC3)nc21 | – | 1.32% [at 8.39 µM]
CCn1cc(C(=O)O)c(=O)c2cc(F)c(N3CCNCC3)cc21 | inactive | –
Cc1[nH]cnc1CN1CCc2c(c3ccccc3n2C)C1=O | inactive | –
O=C(Oc1ccccc1C(=O)O)c1ccccc1O | inactive | –
CC12CCC(CC1=O)C2(C)C (configuration not stated) | inactive | –
NCCCCCC(=O)O | inactive | –
CCOc1cc(N)c(Cl)cc1C(=O)NCC1CN(Cc2ccc(F)cc2)CCO1 (configuration not stated) | inactive | –
CCCc1nn(C)c2c(=O)[nH]c(-c3cc(S(=O)(=O)N4CCN(C)CC4)ccc3OCC)nc12 | inactive | –
Cc1ccc(S(=O)(=O)NC(=O)NN2CC3CCCC3C2)cc1 (configuration not stated) | inactive | –

The compounds below were run against D(2) dopamine receptor (Homo sapiens) (UniProt P14416) (assay: Dopamine D2 receptor (DRD2) small molecule antagonists, cell-based qHTS assay (AID 1963595; active = well fitted inhibition curve with a large enough effect in the signal ratio in the repeat runs, with a control signal flat; the % refers to the signal ratio; note: potency is the fitted concentration of half-maximal effect)). Conditions: HEK293-DRD2 cAMP HTRF antagonist mode; series mostly up to 92.4 µM.
Outline: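 Human DRD2 antagonist qHTS measuring cAMP by HTRF. The cells are exposed to compound for 10 min, then to NKH477 (200 nM) and quinpirole (12 nM) for 30 min at RT, with Ro20-1724 (0.1 mM) present throughout.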

Compound | Potency | activity change, negative = inhibition
CC[N+](CC)(CC)CCOc1cccc(OCC[N+](CC)(CC)CC)c1OCC[N+](CC)(CC)CC | inactive | –
C[C@@H]1C[C@H]2[C@@H]3CCC4=CC(=O)C=C[C@]4(C)[C@@]3(F)[C@@H](O)C[C@]2(C)[C@H]1C(=O)CO | inactive | –
C[C@H]1C[C@H]2[C@@H]3CCC4=CC(=O)C=C[C@]4(C)[C@@]3(F)[C@@H](O)C[C@]2(C)[C@@]1(O)C(=O)COP(=O)(O)O | inactive | –
CCOC(=O)OC(C)OC1=C(C(=O)Nc2ccccn2)N(C)S(=O)(=O)c2ccccc21 (configuration not stated) | inactive | –
C[N+](C)(C)CC(O)CC(=O)[O-] (configuration not stated) | inactive | –
CC1=NS(=O)(=O)c2cc(Cl)ccc2N1 | inactive | –
CC(C)NCC(O)c1ccc(NS(C)(=O)=O)cc1 (configuration not stated) | inactive | –
CC[C@H]1OC(=O)[C@H](C)[C@@H](O[C@H]2C[C@@](C)(OC)[C@@H](O)[C@H](C)O2)[C@H](C)[C@@H](O[C@@H]2O[C@H](C)C[C@H](N(C)C)[C@H]2O)[C@](C)(OC)C[C@@H](C)C(=O)[C@H](C)[C@@H](O)[C@]1(C)O | inactive | –
NCCCNCCSP(=O)(O)O | – | 5.25% [at 8.38 µM]
NS(=O)(=O)c1cc2c(cc1Cl)NC(C(Cl)Cl)NS2(=O)=O (configuration not stated) | inactive | –
COC(=O)[C@@H]1[C@H]2C[C@H]3c4[nH]c5ccccc5c4CCN3C[C@@H]2CC[C@@H]1O | 23.7 µM (active) | –
Oc1cccc(O)c1O | inactive | –
COc1cc(C(=O)NC2CCCNC2)cc(OC)c1OC (configuration not stated) | inactive | –
CCN[C@@H]1C[C@H](N)[C@@H](OC2OC(CN)=CCC2N)[C@H](O)[C@H]1O[C@H]1OC[C@](C)(O)[C@H](NC)[C@H]1O (some centres not stated) | – | 14.9% [at 0.348 µM]
O=C(O)CCNC(=O)c1ccccc1 | inactive | –
CCCN(CCC)C(=O)C(CCC(=O)O)NC(=O)c1ccccc1 (configuration not stated) | inactive | –

Compound | Potency | activity change, negative = inhibition
CCN(CC)CCNC(=O)c1cc(S(C)(=O)=O)ccc1OC | 15 µM (active) | –
CCOC(=O)[C@H](CCc1ccccc1)N[C@@H](C)C(=O)N1[C@H](C(=O)O)C[C@@H]2CCC[C@@H]21 | inactive | –
Nc1ccc(S(=O)(=O)NC(=O)c2ccccc2)cc1 | inactive | –
CCn1cc(C(=O)O)c(=O)c2cnc(N3CCCC3)nc21 | – | 2.86% [at 8.38 µM]
CCn1cc(C(=O)O)c(=O)c2cc(F)c(N3CCNCC3)cc21 | inactive | –
Cc1[nH]cnc1CN1CCc2c(c3ccccc3n2C)C1=O | inactive | –
CC(C)(C)NCC(O)COc1cccc2c1C[C@H](O)[C@H](O)C2 (some centres not stated) | inactive | –
O=C(Oc1ccccc1C(=O)O)c1ccccc1O | inactive | –
C[n+]1ccccc1/C=N/O | inactive | –
CC12CCC(CC1=O)C2(C)C (configuration not stated) | inactive | –
COC(=O)CCc1ccc(OCC(O)CNC(C)C)cc1 (configuration not stated) | inactive | –
NCCCCCC(=O)O | inactive | –
CCOc1cc(N)c(Cl)cc1C(=O)NCC1CN(Cc2ccc(F)cc2)CCO1 (configuration not stated) | inactive | –
CCCc1nn(C)c2c(=O)[nH]c(-c3cc(S(=O)(=O)N4CCN(C)CC4)ccc3OCC)nc12 | inactive | –
Cc1ccc(S(=O)(=O)NC(=O)NN2CC3CCCC3C2)cc1 (configuration not stated) | inactive | –
